Measurements as given in the supplement of paper PMC10849652.
Targets with a hit are over-represented here; the source holds about 7,900 in all. About 0.6% of all pairs of compound and target were hits.

Key:
Assay in all cases: log2 fold change, soluble protein after heating vs DMSO (PISA); higher = thermal stabilisation; K562 cells, 10 uM, 30 min; active = over 0.2 and 3.5 SD of the protein, either way, in both replicates (recomputed)
erlotinib = compound: C#Cc1cccc(Nc2ncnc3cc(OCCOC)c(OCCOC)cc23)c1 [erlotinib]
Outline: (§1)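 For each measurement, 10 μM compound was applied for 30 min to K562 cells at 2×10^6 cells/mL. Aliquots were heated for 3 min across 48°C-58°C, pooled, and extracted in PBS with 0.5% NP-40 at 4°C; the supernatant after 21,000xg for 90 min was soluble protein. This was quantified by TMTpro 16plex LC-MS/MS with channel sums equalised, and thermal stability was reported relative to control samples from duplicates, on a log2 fold-change scale.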

[1] = compound: C/C(=N\NC(=O)C1=CC(=CC=C1)S(=O)(=O)N2CCOCC2)/C3=C(C=CC(=C3)Cl)O
Outline: as §1

[2] = compound: C1=CC(=C(C=C1Cl)C2=NC3=NC=CN=C3C(=N2)NC4=CC=NC=C4)F
Outline: as §1

[3] = compound: C1=CC(=CC=C1C2=NC3=C(N2)C=C(C=C3)C(=O)N)OC4=CC=C(C=C4)Cl
Outline: as §1

[4] = compound: C1=CC2=C(C=CC(=C2)/C=C\3/C(=O)NC(=NCC4=CC=CS4)S3)N=C1
Outline: as §1

[5] = compound: C1=CC2=NC=CN=C2C=C1/C=C/3\C(=O)NC(=O)S3
Outline: as §1

[6] = compound: C1=CC=C(C=C1)C2=NC(=C(N2)C3=CC=NC=C3)C4=CC(=C(C=C4)Cl)O
Outline: as §1

[7] = compound: C1=CC=C2C(=C1)C3=NNC4=CC=CC(=C43)C2=O
Outline: as §1

[8] = compound: C1CCN(C1)C(=O)NC2=CC=CC(=C2)NC3=NC=C(C(=N3)NCCC4=CN=CN4)Br
Outline: as §1

[9] = compound: C1CN(CCC1(CC2=CC=C(C=C2)Cl)N)C3=NC=NC4=C3C=CN4
Outline: as §1

Measured: log2 fold change

FIS1 (UniProt Q9Y3D6)
inactive: erlotinib 0.013 | [1] 0.066 | [2] 0.015 | [3] 0.01 | [4] -0.034 | [5] 0.024 | [6] -0.025 | [7] 0.02 | [8] -0.06 | [9] 0.09

HDAC2 (UniProt Q92769)
Sequence of UniProt Q92769 (Q92769 whole entry, looked up): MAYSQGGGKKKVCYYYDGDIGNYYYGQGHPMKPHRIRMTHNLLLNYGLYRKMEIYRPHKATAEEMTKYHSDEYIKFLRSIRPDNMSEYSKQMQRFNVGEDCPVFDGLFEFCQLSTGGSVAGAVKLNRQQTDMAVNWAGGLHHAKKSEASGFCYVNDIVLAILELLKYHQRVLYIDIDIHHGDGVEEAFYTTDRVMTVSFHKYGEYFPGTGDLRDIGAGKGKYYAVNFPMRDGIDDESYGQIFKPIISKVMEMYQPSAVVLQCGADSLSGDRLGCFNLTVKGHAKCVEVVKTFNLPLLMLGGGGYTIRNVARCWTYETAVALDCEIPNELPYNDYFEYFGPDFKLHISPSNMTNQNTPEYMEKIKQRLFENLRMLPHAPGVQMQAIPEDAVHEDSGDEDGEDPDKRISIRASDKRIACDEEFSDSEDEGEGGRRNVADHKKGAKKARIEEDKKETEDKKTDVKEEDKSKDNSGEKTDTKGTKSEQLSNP
inactive: [1] 0.013 | [2] -0.02 | [3] -0.012 | [4] 0.006 | [5] 0.002 | [6] -0.011 | [7] -0.011 | [8] -0.025 | [9] 0.023
active: erlotinib 0.757

HOOK3 (UniProt Q86VS8)
inactive: erlotinib 0.04 | [1] 0.039 | [2] 0.009 | [3] -0.008 | [4] 0.055 | [5] 0.032 | [6] -0.002 | [7] -0.036 | [8] -0.005 | [9] -0.024

GOPC (UniProt Q9HD26)
inactive: erlotinib 0.016 | [1] 0.051 | [2] -0.284 | [3] -0.178 | [4] -0.027 | [5] -0.147 | [6] -0.008 | [7] 0.265 | [8] -0.036 | [9] 0.06

GBF1 (UniProt Q92538)
Sequence of UniProt Q92538 (Q92538 whole entry, looked up): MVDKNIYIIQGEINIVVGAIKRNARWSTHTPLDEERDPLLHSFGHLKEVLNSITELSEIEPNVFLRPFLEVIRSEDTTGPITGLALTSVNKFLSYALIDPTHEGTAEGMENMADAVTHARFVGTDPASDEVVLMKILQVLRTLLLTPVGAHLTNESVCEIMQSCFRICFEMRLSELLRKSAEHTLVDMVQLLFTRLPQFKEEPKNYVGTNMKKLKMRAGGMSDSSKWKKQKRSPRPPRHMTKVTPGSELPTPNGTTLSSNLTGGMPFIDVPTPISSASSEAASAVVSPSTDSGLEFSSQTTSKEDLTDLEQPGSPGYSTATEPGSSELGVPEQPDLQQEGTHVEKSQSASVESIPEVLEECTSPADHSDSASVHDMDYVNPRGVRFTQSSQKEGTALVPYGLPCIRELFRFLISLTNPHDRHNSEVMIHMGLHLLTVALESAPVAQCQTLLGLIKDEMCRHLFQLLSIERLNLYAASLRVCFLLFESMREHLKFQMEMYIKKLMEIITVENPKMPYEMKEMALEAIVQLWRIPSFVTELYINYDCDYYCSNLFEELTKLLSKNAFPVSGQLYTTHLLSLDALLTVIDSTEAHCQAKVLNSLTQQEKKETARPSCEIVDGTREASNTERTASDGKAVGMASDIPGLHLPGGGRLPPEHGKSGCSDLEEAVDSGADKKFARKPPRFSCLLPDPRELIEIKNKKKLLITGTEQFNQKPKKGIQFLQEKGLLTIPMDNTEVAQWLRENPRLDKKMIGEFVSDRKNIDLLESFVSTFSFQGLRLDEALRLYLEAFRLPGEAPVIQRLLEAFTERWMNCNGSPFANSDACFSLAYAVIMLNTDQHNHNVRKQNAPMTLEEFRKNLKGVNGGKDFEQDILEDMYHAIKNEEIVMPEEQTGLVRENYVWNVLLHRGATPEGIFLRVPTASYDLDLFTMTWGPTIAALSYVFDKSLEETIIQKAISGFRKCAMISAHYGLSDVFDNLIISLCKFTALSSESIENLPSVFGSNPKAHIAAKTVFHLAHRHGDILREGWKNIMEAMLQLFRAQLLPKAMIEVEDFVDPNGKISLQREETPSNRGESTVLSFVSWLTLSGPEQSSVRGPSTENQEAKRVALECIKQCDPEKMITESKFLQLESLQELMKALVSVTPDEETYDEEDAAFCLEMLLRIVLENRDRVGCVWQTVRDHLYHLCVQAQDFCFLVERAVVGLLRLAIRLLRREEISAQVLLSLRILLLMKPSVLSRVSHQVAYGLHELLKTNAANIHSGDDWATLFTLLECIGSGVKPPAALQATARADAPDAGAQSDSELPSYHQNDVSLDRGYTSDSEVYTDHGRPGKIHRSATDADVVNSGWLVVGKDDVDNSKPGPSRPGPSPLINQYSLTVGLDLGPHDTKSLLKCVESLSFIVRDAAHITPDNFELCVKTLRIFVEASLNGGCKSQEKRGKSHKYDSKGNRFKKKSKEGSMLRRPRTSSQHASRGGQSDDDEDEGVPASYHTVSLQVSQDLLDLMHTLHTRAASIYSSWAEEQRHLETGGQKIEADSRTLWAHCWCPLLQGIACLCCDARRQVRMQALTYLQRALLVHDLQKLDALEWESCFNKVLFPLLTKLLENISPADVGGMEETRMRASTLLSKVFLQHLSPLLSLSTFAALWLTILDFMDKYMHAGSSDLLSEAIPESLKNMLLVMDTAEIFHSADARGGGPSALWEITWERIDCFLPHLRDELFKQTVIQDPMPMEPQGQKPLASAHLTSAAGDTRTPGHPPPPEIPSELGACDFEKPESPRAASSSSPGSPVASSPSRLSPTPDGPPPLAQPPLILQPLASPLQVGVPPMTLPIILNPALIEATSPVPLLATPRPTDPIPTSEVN
inactive: erlotinib -0.012 | [1] 0.077 | [2] -0.049 | [3] -0.022 | [4] 0.075 | [5] 0.028 | [6] -0.036 | [7] 0.033 | [8] -0.026 | [9] -0.052

FUCA2 (UniProt Q9BTY2)
inactive: erlotinib -0.001 | [1] -0.03 | [2] -0.026 | [3] 0.013 | [4] 0.015 | [5] 0.038 | [6] 0.033 | [7] 0.029 | [8] 0.056 | [9] 0.017

IFRD2 isoform 2 (UniProt Q12894)
inactive: erlotinib 0.204 | [1] -0.109 | [2] 0.003 | [3] 0.084 | [4] 0.048 | [5] 0.082 | [6] -0.051 | [7] 0.118 | [8] 0.302 | [9] 0.04

GSK3B isoform 2 (UniProt P49841)
inactive: erlotinib -0.024 | [1] -0.051 | [2] 0.007 | [3] 0.027 | [4] 0.038 | [5] -0.013 | [6] 0.095 | [7] 0.091 | [8] 0.042 | [9] 0.159

HBZ (UniProt P02008)
inactive: erlotinib -0.013 | [1] 0.077 | [2] 0.252 | [3] 0.042 | [4] 0.143 | [5] 0.006 | [6] 0.118 | [7] 0.017 | [8] -0.034 | [9] 0.043

ICAM1 (UniProt P05362)
Sequence of UniProt P05362 (P05362 whole entry, looked up): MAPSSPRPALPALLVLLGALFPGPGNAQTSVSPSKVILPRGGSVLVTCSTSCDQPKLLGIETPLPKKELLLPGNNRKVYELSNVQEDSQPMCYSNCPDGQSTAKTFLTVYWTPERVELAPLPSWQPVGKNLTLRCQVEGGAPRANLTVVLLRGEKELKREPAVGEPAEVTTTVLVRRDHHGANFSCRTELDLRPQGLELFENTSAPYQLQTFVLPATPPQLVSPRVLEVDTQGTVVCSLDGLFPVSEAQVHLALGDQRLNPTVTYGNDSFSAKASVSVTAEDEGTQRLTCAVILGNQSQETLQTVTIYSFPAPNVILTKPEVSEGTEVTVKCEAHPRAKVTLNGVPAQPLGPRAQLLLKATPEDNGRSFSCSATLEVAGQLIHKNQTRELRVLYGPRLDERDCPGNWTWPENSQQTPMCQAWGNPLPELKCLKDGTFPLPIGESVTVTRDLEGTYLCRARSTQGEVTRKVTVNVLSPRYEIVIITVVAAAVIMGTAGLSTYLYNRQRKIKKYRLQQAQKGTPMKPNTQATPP
inactive: erlotinib 0.008 | [1] 0.008 | [2] 0.015 | [3] 0.018 | [4] -0.005 | [5] -0.033 | [6] -0.01 | [7] -0.004 | [8] -0.047 | [9] 0.073

GTF2A2 (UniProt P52657)
inactive: erlotinib -0.057 | [1] 0.048 | [2] 0.089 | [3] -0.005 | [4] 0.132 | [5] 0.038 | [6] -0.002 | [7] -0.02 | [8] 0.008 | [9] 0.07

GOLGB1 isoform 2 (UniProt Q14789)
active: [2] -0.312
inactive: erlotinib -0.152 | [1] -0.045 | [3] -0.055 | [4] 0.099 | [5] 0.071 | [6] -0.049 | [7] -0.059 | [8] -0.059 | [9] -0.08

GOLPH3 (UniProt Q9H4A6)
inactive: erlotinib 0.008 | [1] 0.073 | [2] 0.104 | [3] -0.014 | [4] 0.011 | [5] 0.008 | [6] 0.051 | [7] -0.007 | [8] -0.101 | [9] 0.043

GEMIN6 (UniProt Q8WXD5)
inactive: erlotinib -0.002 | [1] 0.02 | [2] -0.042 | [3] 0.027 | [4] -0.022 | [5] 0.065 | [6] 0.125 | [7] -0.012 | [8] -0.002 | [9] -0.045

HIKESHI (UniProt Q53FT3)
inactive: erlotinib 0.004 | [1] 0.1 | [2] 0.017 | [3] 0.003 | [4] 0.073 | [5] 0.02 | [6] -0.002 | [7] -0.03 | [8] -0.056 | [9] 0.009

HNRNPH1 (UniProt P31943)
Sequence of UniProt P31943 (P31943 whole entry, looked up): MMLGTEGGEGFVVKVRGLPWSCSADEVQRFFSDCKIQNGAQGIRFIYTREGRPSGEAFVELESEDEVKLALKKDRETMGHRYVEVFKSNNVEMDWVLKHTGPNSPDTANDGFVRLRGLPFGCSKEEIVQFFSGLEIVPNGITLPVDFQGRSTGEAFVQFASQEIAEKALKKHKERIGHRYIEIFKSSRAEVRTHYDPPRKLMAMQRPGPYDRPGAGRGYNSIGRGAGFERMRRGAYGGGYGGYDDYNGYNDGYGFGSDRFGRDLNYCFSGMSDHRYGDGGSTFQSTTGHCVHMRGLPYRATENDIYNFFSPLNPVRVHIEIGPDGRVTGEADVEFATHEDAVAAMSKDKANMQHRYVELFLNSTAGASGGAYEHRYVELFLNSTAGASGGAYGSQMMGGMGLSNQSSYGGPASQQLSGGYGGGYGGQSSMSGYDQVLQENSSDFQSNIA
inactive: erlotinib 0.043 | [1] 0.102 | [2] -0.04 | [3] 0.004 | [4] -0.035 | [5] -0.012 | [6] -0.016 | [7] 0.007 | [8] -0.1 | [9] -0.023

FUBP3 (UniProt Q96I24)
Sequence of UniProt Q96I24 (Q96I24 whole entry, looked up): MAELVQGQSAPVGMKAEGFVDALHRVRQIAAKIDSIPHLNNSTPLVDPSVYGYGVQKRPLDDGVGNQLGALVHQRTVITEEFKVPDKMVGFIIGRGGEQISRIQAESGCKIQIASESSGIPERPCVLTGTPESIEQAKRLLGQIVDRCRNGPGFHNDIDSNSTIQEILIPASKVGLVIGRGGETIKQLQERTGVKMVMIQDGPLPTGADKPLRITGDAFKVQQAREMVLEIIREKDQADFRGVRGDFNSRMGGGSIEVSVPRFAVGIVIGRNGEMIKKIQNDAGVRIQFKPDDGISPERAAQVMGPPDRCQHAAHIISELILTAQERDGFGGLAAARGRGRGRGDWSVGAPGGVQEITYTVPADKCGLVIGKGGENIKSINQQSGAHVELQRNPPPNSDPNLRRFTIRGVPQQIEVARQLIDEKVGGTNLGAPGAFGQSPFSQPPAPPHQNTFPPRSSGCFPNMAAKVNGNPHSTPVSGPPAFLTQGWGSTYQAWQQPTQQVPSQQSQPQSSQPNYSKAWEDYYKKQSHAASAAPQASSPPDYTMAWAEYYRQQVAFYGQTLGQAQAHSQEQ
inactive: erlotinib -0.059 | [1] 0.007 | [2] 0.084 | [3] 0.019 | [4] -0.014 | [5] 0.069 | [6] -0.017 | [7] 0.002 | [8] 0.009 | [9] 0.036

GNS (UniProt P15586)
Sequence of UniProt P15586 (P15586 whole entry, looked up): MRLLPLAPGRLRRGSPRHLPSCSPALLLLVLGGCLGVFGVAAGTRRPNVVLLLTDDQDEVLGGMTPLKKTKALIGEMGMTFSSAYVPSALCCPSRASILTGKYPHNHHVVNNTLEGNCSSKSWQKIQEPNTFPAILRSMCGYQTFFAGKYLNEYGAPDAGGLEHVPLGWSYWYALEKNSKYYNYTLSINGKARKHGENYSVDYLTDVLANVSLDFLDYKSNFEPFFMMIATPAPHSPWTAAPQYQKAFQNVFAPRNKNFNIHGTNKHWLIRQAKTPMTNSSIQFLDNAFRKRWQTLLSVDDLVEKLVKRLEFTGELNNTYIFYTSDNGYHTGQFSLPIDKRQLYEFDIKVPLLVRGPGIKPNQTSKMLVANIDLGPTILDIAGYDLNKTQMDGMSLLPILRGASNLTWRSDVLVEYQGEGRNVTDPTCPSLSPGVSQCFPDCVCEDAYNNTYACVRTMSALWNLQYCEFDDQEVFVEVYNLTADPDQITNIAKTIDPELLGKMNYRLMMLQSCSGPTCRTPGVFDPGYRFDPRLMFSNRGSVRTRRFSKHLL
inactive: erlotinib -0.033 | [1] -0.003 | [2] 0.005 | [3] 0.004 | [4] 0.028 | [5] 0.026 | [6] 0.03 | [7] -0.04 | [8] 0.023 | [9] 0.061

H2AFX (UniProt P16104)
inactive: erlotinib 0.05 | [1] -0.243 | [2] -0.54 | [3] 0.072 | [4] 0.014 | [5] 0.274 | [6] -0.087 | [7] -0.049 | [8] 0.231 | [9] -0.319

GSTO1 (UniProt P78417)
active: [5] 0.278
inactive: erlotinib -0.009 | [1] 0.007 | [2] 0.065 | [3] -0.001 | [4] 0.006 | [6] 0.095 | [7] 0.031 | [8] -0.005 | [9] 0.008

GALK1 isoform 2 (UniProt P51570)
inactive: erlotinib 0.002 | [1] 0.082 | [2] 0.158 | [3] -0.023 | [4] -0.08 | [5] 0.016 | [6] 0.07 | [7] 0.055 | [8] -0.094 | [9] 0.076

GAPVD1 isoform 6 (UniProt Q14C86)
inactive: erlotinib 0.008 | [1] 0.133 | [2] -0.036 | [3] -0.043 | [4] 0.033 | [5] 0.007 | [6] 0.002 | [7] 0.037 | [8] -0.012 | [9] -0.041

H1FX (UniProt Q92522)
inactive: erlotinib -0.285 | [1] -0.189 | [2] -0.379 | [3] 0.016 | [4] -0.12 | [5] -0.012 | [6] 0.033 | [7] 0 | [8] 0.076 | [9] -0.101

GYS1 (UniProt P13807)
inactive: erlotinib -0.022 | [1] -0.104 | [2] -0.345 | [3] -0.066 | [4] -0.071 | [5] -0.003 | [6] -0.14 | [7] 0.176 | [8] -0.021 | [9] -0.069

GALNT1 (UniProt Q10472)
inactive: erlotinib -0.001 | [1] -0.014 | [2] -0.069 | [3] 0.022 | [4] 0.031 | [5] 0.006 | [6] 0.06 | [7] -0.003 | [8] 0.004 | [9] 0.06

FBXO6 (UniProt Q9NRD1)
Sequence of UniProt Q9NRD1 (Q9NRD1 whole entry, looked up): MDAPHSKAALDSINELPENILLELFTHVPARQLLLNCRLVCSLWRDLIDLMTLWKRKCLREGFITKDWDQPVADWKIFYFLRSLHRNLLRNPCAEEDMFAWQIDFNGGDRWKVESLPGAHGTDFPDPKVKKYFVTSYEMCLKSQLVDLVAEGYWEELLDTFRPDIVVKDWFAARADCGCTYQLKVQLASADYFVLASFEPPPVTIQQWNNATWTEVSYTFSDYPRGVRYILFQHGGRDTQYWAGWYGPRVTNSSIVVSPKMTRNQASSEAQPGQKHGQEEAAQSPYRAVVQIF
inactive: erlotinib -0.069 | [1] 0.046 | [2] 0.075 | [3] 0.007 | [4] 0.048 | [5] 0.007 | [6] 0.021 | [7] 0.002 | [8] -0.031 | [9] 0

HDHD2 (UniProt Q9H0R4)
Sequence of UniProt Q9H0R4 (Q9H0R4 whole entry, looked up): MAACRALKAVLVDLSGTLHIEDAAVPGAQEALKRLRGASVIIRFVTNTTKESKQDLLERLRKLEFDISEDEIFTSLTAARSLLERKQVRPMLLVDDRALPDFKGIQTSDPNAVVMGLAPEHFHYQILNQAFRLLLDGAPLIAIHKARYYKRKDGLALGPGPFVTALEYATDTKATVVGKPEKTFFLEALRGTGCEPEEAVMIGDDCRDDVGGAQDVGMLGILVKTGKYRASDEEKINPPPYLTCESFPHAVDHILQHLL
inactive: erlotinib 0.029 | [1] 0 | [2] 0.133 | [3] 0.009 | [4] 0.013 | [5] 0.046 | [6] -0.015 | [7] -0.018 | [8] -0.009 | [9] 0.037

GYG1 (UniProt P46976)
inactive: erlotinib -0.064 | [1] 0.016 | [2] -0.23 | [3] 0.005 | [4] 0.089 | [5] -0.039 | [6] -0.109 | [7] 0.083 | [8] -0.075 | [9] -0.027

GLRX3 (UniProt O76003)
inactive: erlotinib -0.031 | [1] 0.024 | [2] 0.052 | [3] -0.037 | [4] 0.011 | [5] 0.006 | [6] 0.031 | [7] -0.001 | [8] 0.003 | [9] -0.015

GTPBP6 (UniProt O43824)
inactive: erlotinib -0.091 | [1] -0.017 | [2] -0.137 | [3] 0.01 | [4] 0.041 | [5] 0.066 | [6] -0.036 | [7] -0.05 | [8] 0.06 | [9] 0.027
